From PubChem BioAssay (NCATS)
Where “and” joins values, the source holds several entries; their conditions need not be identical. Identical values can stand only once. Results filed as inconclusive are left out. Calls of active or inactive are those of the source. Calls follow the shape of the dose curve; as a rule, active = well fitted activation curve with a large enough effect; inconclusive = small, poorly fitted or top-dose-only effect; inactive = flat fitted curve, though single readings scatter.

System: not listed separately
Assay: qHTS assay for environmental chemicals that activate the Aryl hydrocarbon Receptor (AhR) signaling pathway (AID 651777); also: % of control where 0% means no effect; nearly all actives have a fitted effect of over 15% in size
Conditions: 1A2-DRE human hepatoma cells, luciferase, 24 h; activation: active compounds read high
Summary of the method: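 Human hepatoma 1A2-DRE cells, stably carrying a dioxin response element and CYP1A2 promoter driving luciferase, were exposed to compounds for 24 hr at 37 C and 5% CO2. Luciferase signal was then read after 30 min One-Glo at room temperature.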

Compound | activation
CCOCCOCCOC(C)=O | -0.223% (inactive)
CCOCCOCCOCC | 0.117% (inactive)
CCOc1ccc(NC(=O)OC(C)C)cc1OCC | 2.6% (inactive)
CCCCCCC(C)(C)S | -1.46% (inactive)
CC(C)Nc1nc(N)nc(Cl)n1 | 1.51% (inactive) and -1.55% (inactive)
CCCCCCCCCC(=O)OC | 0.259% (inactive)

Biological target: Peroxisome proliferator-activated receptor alpha (Homo sapiens) (UniProt Q07869)
Sequence (Q07869 whole entry, looked up): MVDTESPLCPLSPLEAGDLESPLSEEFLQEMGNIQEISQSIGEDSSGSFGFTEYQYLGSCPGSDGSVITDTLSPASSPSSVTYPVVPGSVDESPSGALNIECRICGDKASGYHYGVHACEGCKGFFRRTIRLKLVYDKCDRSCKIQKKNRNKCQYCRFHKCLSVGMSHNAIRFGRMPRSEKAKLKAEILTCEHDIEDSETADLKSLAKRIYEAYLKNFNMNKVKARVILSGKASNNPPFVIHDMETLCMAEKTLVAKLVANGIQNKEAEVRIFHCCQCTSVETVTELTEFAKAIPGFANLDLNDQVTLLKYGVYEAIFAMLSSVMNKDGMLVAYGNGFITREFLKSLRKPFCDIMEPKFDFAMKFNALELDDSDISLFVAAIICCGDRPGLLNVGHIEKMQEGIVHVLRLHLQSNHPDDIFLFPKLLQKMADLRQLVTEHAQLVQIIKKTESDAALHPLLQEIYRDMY
Assay: qHTS assay for small molecule agonists of the peroxisome proliferator-activated receptor alpha (PPARalpha) signaling pathway (AID 651778); also: potency is read from the fitted curve at half-maximal effect; as to max response: % of control where 0% means no effect
Conditions: PathHunter PPARalpha complementation, chemiluminescence, 6 h; max response: active compounds read high
Summary of the method: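 Enzyme-fragment complementation assay in which ligand-bound PPARalpha translocates and forms an active enzyme that generates chemiluminescence. Cells were plated overnight, exposed to compound for 6 hr at 37 C, and then given detection reagent for 60 min at room temperature.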

Compound | Potency | max response
CC(C)CCCCCCCCCCCCCCC(=O)O | 39.8 µM (active) | 
C=CCOc1nc(OCC=C)nc(OCC=C)n1 |  | -2.18% (inactive)
CCCCCCCCCCCC(=O)OC |  | 2.34% (inactive)
CCOC(=O)c1ccccc1C |  | -0.0686% (inactive)
CCCCCCCCCCCC[N+](C)(C)C |  | -0.842% (inactive)
CCCC/C=C\CCCCCCCCCC=O |  | 7.85% (inactive)
C=CCCCCCCCCCC |  | -0.224% (inactive)
CCCCCCCCCCCCCCC |  | -1.61% (inactive)
Oc1ccc(C(c2ccc(O)cc2)C(Cl)(Cl)Cl)cc1 |  | -1.42% (inactive)
CC(C)(N=C=O)c1cccc(C(C)(C)N=C=O)c1 |  | -1.39% (inactive)
CC(C)C(=O)OC(=O)C(C)C |  | -0.54% (inactive)
CC1=CC(=O)CC(C)(C)C1 |  | 0.525% (inactive)
CCCCCCCC[Si](OCC)(OCC)OCC |  | 0.0712% (inactive)
CCCCCCCCCCCCCCCO |  | 0.401% (inactive)
COc1cc(Cl)c(OC)cc1N |  | -0.316% (inactive)
O=S(=O)(O)c1cc(S(=O)(=O)O)c2c(N=Nc3ccccc3)c(O)ccc2c1 |  | -5.78% (inactive)
Cc1ccc(C(C)(C)C)c(O)c1 |  | -0.656% (inactive)

Compound | Potency | max response
CC(COc1ccc(C(C)(C)C)cc1)OS(=O)OCCCl (stereo not given) |  | -2.96% (inactive)
CCOC(=O)NCCOc1ccc(Oc2ccccc2)cc1 |  | -0.313% (inactive)
O=C(O)CCCCCCC(=O)O |  | -2.36% (inactive)
CC(C)CCCCOC(=O)c1ccccc1C(=O)OCCCCC(C)C |  | 2.93% (inactive)
COC(OC)(C(=O)c1ccccc1)c1ccccc1 |  | -0.253% (inactive)
CC(C)C[C@H](NC(=O)OCC1c2ccccc2-c2ccccc21)C(=O)O |  | 11.8% (inactive)
COC(=O)CCSCCC(=O)OC |  | -1.49% (inactive)
CC(C)(C)[C@H](O)[C@H](Cc1ccc(Cl)cc1)n1cncn1 |  | -0.299% (inactive) and 2.68% (inactive)
CCOC(=O)[C@H](C)Oc1ccc(Oc2nc3ccc(Cl)cc3o2)cc1 |  | -1.02% (inactive)
COCCOCCOCCOC |  | -0.298% (inactive)
CCCCCCC(O)CCCCCCCCCCC(=O)O (stereo not given) | 31.6 µM (active) | 
CCOCCOCCOCC |  | -2.34% (inactive)
CCOc1ccc(NC(=O)OC(C)C)cc1OCC |  | 2.76% (inactive)
CCCCCCC(C)(C)S |  | -1.64% (inactive)
CC(C)Nc1nc(N)nc(Cl)n1 |  | -0.394% (inactive) and -2.37% (inactive)
CCC(C)OC(=O)N1CCCCC1CCO (stereo not given) |  | -1.06% (inactive)
CCCCCCCCCC(=O)OC |  | 1.96% (inactive)
